Records with an inconclusive call do not appear. A call without a number means that no potency is given here. Values without a mark were called inactive. Activity calls are given as the source filed them. The call rests on the fitted dose curve; in most records, active means well fitted inhibition curve with a large enough effect; inconclusive means small, poorly fitted or top-dose-only effect; inactive means flat fitted curve, though single readings scatter.

For this test, the system named is Zika virus NS2B-NS3 protease. Kind of test: Primary screen GU AMC qHTS for Zika virus inhibitors (AID 1347154). Further: nearly all actives have a fitted effect of over 70% in size. The conditions noted are these: Zika NS2B-NS3 unlinked protease, AMC fluorogenic substrate; series mostly up to 54.1 µM. The essentials:
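Unlinked Zika NS2B hydrophilic domain–NS3 protease complex at 25 nM in 10 mM Tris-HCl pH 8.0, 0.01% Tween 20, with an AMC peptide substrate. Fluorescence change (340/450 nm) over 15 min at room temperature, normalized to controls, fitted to 4-parameter Hill.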
For the compound `CC(Sc1nc2ccccc2[nH]1)C(=O)NN=Cc1cc(Br)ccc1O` (stereo not given), the activity change, negative = inhibition is 1.61% [at 6.83 µM].

Take `CCCCC/C=C\C/C=C\CCCCCCCC(=O)O[C@@H](CO)COC(=O)CCCCCCCCCCCCCCCCC`: the activity change, negative = inhibition was 7.9% [at 6.83 µM]. Take `Nc1ncnc2c1cnn2-c1ccccc1`: the Potency entry was “inactive”. Turning to `CCCCCCCCCCCCCCC[C@@H](O)[C@H](CO)NC(=O)CCCCCCC`, the activity change, negative = inhibition is 6.97% [at 6.83 µM]. As for `O=C1NN(C(=O)Nc2ccc(Br)cc2)C(c2ccccc2)C1c1ccccc1` (stereo not given), the Potency entry is “inactive”. Regarding `Cc1ccc(CC2(O)CCN(CCOc3ccc(O)cc3)CC2)cc1`, the Potency entry was “inactive”. Still for that read-out and setting: for `CCCCn1c(=O)c2[nH]c(C34CC5CC(CC3C5)C4)nc2n(CCCO)c1=O` the value was “inactive”; for `Cc1cc2nc3c(=O)[nH]c(=O)nc-3n(C)c2cc1C=O`, “inactive”. For the compound `Nc1nc2c([nH]c(=O)n2[C@@H]2O[C@H](CO)[C@@H](O)[C@H]2O)c(=O)[nH]1`, the activity change, negative = inhibition is 7.35% [at 6.83 µM].

`Cc1nn(C)c2nc(NNC(=O)Nc3cc(Cl)nc(Cl)c3)cc(C(C)C)c12`: the Potency entry is “inactive”.

`S=C(NCCCc1cnc[nH]1)NCCCN(Cc1ccc(Cl)c(Cl)c1)c1ccc(Br)cn1`: the Potency entry is “inactive”. Still for that read-out and setting: as for `O=C(O)[C@H]1CCCN1`, the entry is “inactive”.

`Nc1ncnc2c1ncn2C1C[C@H](O)[C@@H](CO)O1` (stereo not given in full): the Potency entry is “inactive”.

Turning to `O=C1CC2(CCCC2)CC(=O)N1CCCCNCC1COc2ccccc2O1` (stereo not given), the Potency result was “inactive”. For the compound `C[C@@H](O)CNC(C)(C)CC(=O)N[C@@H]1CCc2ccccc2N(Cc2ccc(-c3ccccc3-c3nn[nH]n3)cc2)C1=O`, the Potency result is “inactive”. `CCCCC/C=C\C[C@@H](O)/C=C/C=C/C=C\[C@@H](O)CCCC(=O)O`: the activity change, negative = inhibition is 25.7% [at 0.59 µM]. Regarding `Cc1nc2c(c(=O)[nH]1)CSCC2`, the Potency result was “inactive”. The same measure, in the same setting: as for `C=CC1CN2CCC1C[C@H]2C(O)c1ccnc2ccc(OC)cc12` (stereo not given in full), the entry is “inactive”; as for `NC(C(=O)O)C(CC(=O)O)c1ccc(Cl)cc1` (stereo not given), “inactive”; as for `O=C(NCCCCN1CCN(c2cccc(Cl)c2Cl)CC1)c1ccc2c(c1)Cc1ccccc1-2`, “inactive”. As to `COc1ccccc1N1CCN(CC2CN3C(=O)N(C)c4ccccc4C3=N2)CC1` (stereo not given), the Potency result was “inactive”.

Consider `C=C1O[C@@](CO)(n2cnc3c(N)ncnc32)[C@H](O)[C@@H]1O`, for which the Potency entry was “inactive”.

On to `C[C@H](CCC(=O)NCC(=O)O)C1CC[C@H]2C3CC[C@@H]4C[C@H](O)CC[C@]4(C)C3C[C@H](O)[C@]12C` (stereo not given in full), for which the Potency result is “inactive”. Consider `CCOC(=O)C1OC1C(=O)NC(CC(C)C)C(=O)NCCC(C)C` (stereo not given), for which the Potency entry is “inactive”. In the case of `O=c1[nH]cnc2c1ncn2C1O[C@H](CO)[C@@H](O)[C@H]1O` (stereo not given in full), the Potency entry was “inactive”. Same read-out and setting: as for `Cn1cnnc1Sc1c([N+](=O)[O-])ncn1C`, the entry is “inactive”; as for `CC#CC(=O)Nc1cc2c(Nc3ccc(F)c(Cl)c3)ncnc2cn1`, “inactive”. As for `CC(C)=CCC/C(C)=C/CC/C(C)=C/CC[C@]1(C)CCc2c(C)c(O)c(C)c(C)c2O1`, the activity change, negative = inhibition is 0.636% [at 6.83 µM]. Consider `Cc1c(C(=O)N(C)C2CCCCC2)sc2nc3ccc(N)cc3n12`, for which the Potency entry is “inactive”.

As to `CCCCCCCCCCCCCC(=O)N[C@@H](C)[C@H](O)c1ccccc1`, the activity change, negative = inhibition was 10.8% [at 6.83 µM]. On to `O=C(C1CCCCC1)N(CCN1CCN(c2ccccc2CO)CC1)c1ccccn1`, for which the Potency result was “inactive”.

Regarding `CCCCC/C=C\C\C=C/C=C/C=C/[C@@H](SC[C@H](N)C(=O)NCC(=O)O)[C@@H](O)CCCC(=O)O`, the activity change, negative = inhibition was 13.3% [at 0.59 µM]. In the case of `CCN(CC)CCCCN1c2ccccc2Oc2ccc(Cl)cc21`, the Potency result was “inactive”.

Regarding `CN(Cc1ccccc1)C(=O)[C@H](Cc1ccc2ccccc2c1)NC(=O)[C@@H]1C[C@@H](O)CN1C(=O)c1cn(C)c2ccccc12`, the Potency result is “inactive”. Still for that read-out and setting: as for `CC(=Nc1ccccc1N)c1c(C)cc(=O)n(O)c1O`, the entry is “inactive”. In the case of `Nn1cc(Br)c(=O)[nH]c1=O`, the Potency entry was “inactive”. Same read-out and setting: as for `C/C=C1/C(=O)C[C@@H]2[C@H]3CCC4=CC(=O)CC[C@]4(C)[C@@H]3CC[C@]12C`, the entry is “inactive”.

Regarding `CC(C)c1ccc2c(c1)CC[C@H]1[C@](C)(CN)CCC[C@]21C`, the Potency result is “inactive”. Still for that read-out and setting: as for `COC(=O)[C@H](CCCN=C(N)N)NC(=O)CCCc1c(-c2ccccc2)[nH]c2c(F)cc(F)cc12`, the entry is “inactive”; as for `COc1ccc(CCCn2ncc3c2nc(N)n2nc(-c4ccco4)nc32)cc1`, “inactive”.

The values are drawn from PubChem BioAssay (NCATS).
